PubChem BioAssay (NCATS)
Values joined by “and” are separate entries in the source; they are usually repeats but may differ in a detail not shown here. Equal values may be shown once. Inconclusive results are not listed. Entries that show only a call come without a potency. Some structures have more than one record in an assay (separate samples or runs), and their calls can disagree. Active and inactive are the calls of the source. Unless noted, calls follow the shape of the dose curve; as a rule, active = well fitted curve in the direction sought with a large enough effect; inconclusive = small, poorly fitted or top-dose-only effect, or another doubt; inactive = no such curve, though single readings can be large; an effect the other way counts as inactive or inconclusive.

What was measured:
[1] = Cell Viability - BJ (AID 421; calls by dose curve;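 also: potency is read from the fitted curve at half-maximal effect; cells exposed to compound for 40 hours at 37 °C before readout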); settings: BJ fibroblast viability, qHTS
In short: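 Normal human BJ foreskin fibroblasts, 1500/well in complete medium, treated 40 hr at 37 °C. Cellular ATP by CellTiter-Glo luminescence; normalized to DMSO and 100 uM tamoxifen, AC50 from Hill fit.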

[2] = Cell Viability - SK-N-SH (AID 435; calls by dose curve;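 also: potency is read from the fitted curve at half-maximal effect; compound exposure lasted 40 h at 37 °C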); settings: SK-N-SH neuroblastoma cell viability qHTS
In short: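 Human neuroblastoma line, 40 h exposure at 37 °C, ATP quantified via luciferase luminescence; DMSO and 100 uM tamoxifen define 0 and 100% inhibition for AC50 fitting.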

[3] = biological target: Mitogen-activated protein kinase 10 (Mus musculus) (UniProt Q61831); experiment: JNK3 AlphaScreen Assay (AID 530; active = well fitted curve in either direction with a large enough effect, not every such curve was filed as active;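 also: kinase came from lysate of stimulated human HepG2 cells; signal reports phosphorylation of biotinylated GST-cJun 1-79 at Ser73 with 10 µM ATP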); settings: JNK3 lysate, c-Jun phosphorylation; series mostly up to 57.1 µM
In short: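 Activity was read by AlphaScreen after JNK3-containing HepG2 lysate (cytokine pre-activated) phosphorylated biotinylated GST-cJun with 10 uM ATP at room temperature. Phospho-Ser73 cJun antibody with Protein-A acceptor beads provided detection.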

[4] = Cell Viability - NIH 3T3 (AID 541); settings: NIH 3T3 cell viability, qHTS; activity change, negative = cytotoxicity: at 92.2 µM (top of the series);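 also: cells exposed to compound for 40 hours; nearly all actives have a fitted effect of over 25% in size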; also: potency is read from the fitted curve at half-maximal effect
In short: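 Cells seeded at 1000/well, rested 5 hr at 37 °C, then dosed and incubated 40 hr at 37 °C. CellTiter-Glo added, 20 min room temperature, luminescence read. AC50 by Hill fit.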

[5] = Cell Viability - Mesenchymal (AID 546); settings: mesenchymal cells viability, qHTS; activity change, negative = cytotoxicity: at 91.7 µM (top of the series);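 also: cells exposed to compound for 40 hours before reading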
In short: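 Human renal mesenchymal cells (glomerulus-derived), 1000 cells/well, 5 hr 37 °C pre-incubation; compound 40 hr, 37 °C; CellTiter-Glo, 20 min RT; luminescence; AC50 via Hill equation.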

[6] = Cellular Toxicity (caspase-3) HepG2 (AID 654); settings: HepG2 caspase-3 activation, luminescence, 0% = DMSO only, 100% = tamoxifen; series mostly up to 92.2 µM;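 also: cells exposed to compound for 16 hours before reading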
In short: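 Caspase 3/7 activation in HepG2 is measured as rising luminescence after a 16 hr treatment at 37 °C. Values are scaled between DMSO basal and 100 uM tamoxifen, and AC50 is fitted with the Hill equation.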

[7] = Cellular Toxicity (caspase-3) HUV-EC-C (AID 656); settings: HUV-EC-C cells, caspase-3 activation (apoptosis), vehicle = 0, 100 µM tamoxifen = 100%; series mostly up to 92.2 µM
In short: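 Concentration-dependent caspase 3/7 induction was assessed in HUV-EC-C cells exposed for 16 hours. Data scaled between DMSO and tamoxifen (100 uM) controls.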

[8] = Cellular Toxicity (caspase-3) BJ (AID 658); settings: BJ fibroblasts, luminescence, normalized: DMSO 0%, staurosporine 100%; series mostly up to 91.7 µM
In short: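 qHTS, BJ fibroblasts, 1000 cells/well; 5 hr preincubation, 16 hr compound, 37 °C; Caspase-Glo 3/7 reagent, 1 hr RT; luminescence. DMSO = 0%, 10 uM staurosporine = 100%. Hill-equation AC50.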

[9] = Cellular Toxicity (caspase-3) MRC-5 (AID 659); settings: MRC-5 cells, luminescence, normalized: DMSO 0%, 10 µM staurosporine 100%; series mostly up to 91.7 µM
In short: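 MRC-5 fibroblasts, 1500/well; 16 h cpd, 37 °C; Caspase-Glo 3/7, 1 h RT; lumi read. Norm: DMSO = 0%, 10 uM staurosporine = 100%. Hill-fit AC50 from qHTS conc-response.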

[10] = Cellular Toxicity (caspase-3) Mesangial (AID 660); settings: mesangial cells, normalized: DMSO 0%, 100 µM tamoxifen 100%; series mostly up to 91.7 µM;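 also: combined caspase 3 and 7 activity read by Caspase-Glo luminescence; cells exposed to compound for 16 h before the caspase read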
In short: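 Seed cells derived from normal human renal glomeruli, incubate 5 h, add compounds across concentrations and incubate 16 h at 37 °C. Caspase 3/7 activation is then quantified by luciferase light, with AC50 derived by Hill modeling.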

[11] = Cellular Toxicity (caspase-3) Hek293 (AID 664); settings: HEK293 caspase-3 activation, DMSO = 0%, 100 µM tamoxifen = 100%; series mostly up to 92.2 µM;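 also: cells exposed to compound for 16 h at 37 °C before readout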
In short: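 qHTS, HEK293 (human embryonic kidney), 16 h cpd exposure in complete medium. Caspase-3/7 activation = luminescence increase; normalized to DMSO/100 uM tamoxifen; Hill-fit AC50.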

[12] = MultiTox-Fluor Cytotoxicity Assay - LYMP1-003 - Live Cells (AID 962); settings: LYMP1-003 lymphoblastoid cells, MultiTox-Fluor live-cell protease fluorescence; series mostly up to 92.2 µM;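 also: cells exposed to compound for 16 hours at 37 °C; cytotoxic hits lower the live-cell protease signal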
In short: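 Acute cytotoxicity is scored as a drop in live-cell protease activity in human lymphoblastoid LYMP1-003 cells after 16 hr compound exposure at 37 C. AC50 values come from Hill-equation modelling of concentration-response data.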

[13] = Cell Viability - LYMP1-003 - Assay at 40 hr (AID 964); settings: LYMP1-003 lymphoblastoid viability; series mostly up to 92.2 µM; also: nearly all actives have a fitted effect of over 60% in size
In short: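 Luminescent ATP signal (CellTiter-Glo) served as the viability read-out after 40 hr compound treatment of human lymphoblastoid LYMP1-003 cells at 37 C. Decreases in ATP were fitted with the Hill equation to give AC50.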

[14] = Cell Viability - LYMP2-011 (AID 969); settings: LYMP2-011 lymphoblastoid cells viability; series mostly up to 92.2 µM; also: nearly all actives have a fitted effect of over 60% in size
In short: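 In this qHTS cytotoxicity format, compounds are tested across concentrations on human lymphoblastoid cells in complete medium for 24 hours at 37 C. Viability is taken as cellular ATP measured by luciferase luminescence.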

[15] = Cell Viability - LYMP2-013 (AID 970); settings: LYMP2-013 lymphoblastoid cells viability; series mostly up to 92.2 µM;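 also: cells exposed to compound for 24 h at 37 °C; nearly all actives have a fitted effect of over 55% in size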
In short: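 Cytotoxicity is scored as a concentration-dependent drop in intracellular ATP in human lymphoblastoid cells after 24 hr compound exposure at 37 C. ATP is quantified by luciferase luminescence, and AC50 values come from Hill-equation modeling.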

[16] = Cell Viability - LYMP2-017 (AID 972); settings: LYMP2-017 lymphoblastoid cell viability; series mostly up to 92.2 µM; also: nearly all actives have a fitted effect of over 55% in size
In short: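 Cytotoxicity is scored as a concentration-dependent drop in cellular ATP in a human lymphoblastoid line after 24 hr treatment at 37 C. Values are AC50s from Hill-equation modelling.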

[17] = Cell Viability - LYMP2-010 (AID 981); settings: LYMP2-010 lymphoblastoid cell viability, qHTS; series mostly up to 92.2 µM; also: nearly all actives have a fitted effect of over 55% in size
In short: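 Steps: seed 2500 LYMP2-010 cells per well; incubate 5 hr at 37 C; add compound; incubate 24 hr at 37 C; add CellTiter-Glo, wait 30 min at room temperature; read luminescence. Concentration-response fitted to Hill equation for AC50.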

[18] = Cell Viability - LYMP2-012 (AID 982); settings: LYMP2-012 lymphoblastoid cell viability qHTS; series mostly up to 92.2 µM;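 also: cellular ATP by luciferase luminescence where a drop means cytotoxicity; cells exposed to compound for one day before reading; nearly all actives have a fitted effect of over 55% in size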
[19] = qHTS Assay for Identification of Small Molecule Inducers of Hypoxia Response (AID 2120; active = well fitted curve in the direction sought with a large enough effect in the signal ratio, with a control signal flat, not every such curve was filed as active; the % refers to the signal ratio); settings: hypoxia response reporter cells, beta-lactamase ratio readout; series mostly up to 104 µM
In short: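 Cell-based qHTS for reporter induction: hypoxia response element controlled beta-lactamase in ME-180 cells. Compounds incubated 17 h at 37 degrees C; activity from blue/green (460/530 nm) ratio, inducers ranked by AC50.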

[20] = biological target: Peroxisome proliferator-activated receptor alpha (Homo sapiens) (UniProt Q07869); experiment: qHTS assay for small molecule agonists of the peroxisome proliferator-activated receptor alpha (PPARalpha) signaling pathway (AID 651778); settings: PathHunter PPARalpha complementation, chemiluminescence, 6 h; max response: stronger effect = higher value
In short: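 Enzyme-fragment complementation assay in which ligand-bound PPARalpha translocates and forms an active enzyme that generates chemiluminescence. Cells were plated overnight, exposed to compound for 6 hr at 37 C, and then given detection reagent for 60 min at room temperature.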

Sequence of Peroxisome proliferator-activated receptor alpha (Homo sapiens) (Q07869 whole entry, looked up, the tested form may be a part): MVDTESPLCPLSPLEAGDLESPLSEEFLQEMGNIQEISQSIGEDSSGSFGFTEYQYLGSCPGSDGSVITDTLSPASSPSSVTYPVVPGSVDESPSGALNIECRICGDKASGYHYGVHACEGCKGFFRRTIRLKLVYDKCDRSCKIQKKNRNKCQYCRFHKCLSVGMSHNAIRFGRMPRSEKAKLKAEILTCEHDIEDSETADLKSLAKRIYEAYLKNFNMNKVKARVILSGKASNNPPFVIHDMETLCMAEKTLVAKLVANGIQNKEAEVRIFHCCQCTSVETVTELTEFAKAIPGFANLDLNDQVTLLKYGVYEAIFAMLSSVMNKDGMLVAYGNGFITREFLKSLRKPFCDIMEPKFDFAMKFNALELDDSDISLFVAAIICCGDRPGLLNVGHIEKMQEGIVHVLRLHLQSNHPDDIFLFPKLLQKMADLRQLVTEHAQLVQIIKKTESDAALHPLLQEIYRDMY

In the case of `O=C(O)CC(C(=O)O)C(CC(=O)O)C(=O)O` (stereo unspecified), the Potency [1] is reported as > 92 µM (inactive), the Potency [2] is reported as > 92 µM (inactive) and the Potency [3] is reported as “inactive”. The Potency [4] was “inactive”, the activity change, negative = cytotoxicity [5] was -11.1% (inactive) and the outcome [6] was “inactive”. For the same compound, the outcome [7] was “inactive”, the outcome [8] was “inactive” and the outcome [9] was “inactive”. For the same compound, the outcome [10] was “inactive”, the outcome [11] was “inactive” and the Potency [12] was “inactive”. For the same compound, the Potency [13] was “inactive”, the Potency [14] was “inactive” and the Potency [15] was “inactive”. For the same compound, the Potency [16] was “inactive”, the Potency [17] was “inactive” and the Potency [18] was “inactive”. The outcome [19] was “inactive” and the max response [20] was -1.2% (inactive) and -0.001% (inactive).

With `Clc1cc(Cl)c(Cl)c(Cl)c1Cl` the Potency [1] was > 92 µM (inactive), the Potency [2] was > 92 µM (inactive) and the Potency [3] was “inactive”. For the same compound, the Potency [4] was “inactive”, the activity change, negative = cytotoxicity [5] was -0.0158% (inactive) and the outcome [6] was “inactive”. The outcome [7] was “inactive”, the outcome [8] was “inactive” and the outcome [9] was “inactive”. For the same compound, the outcome [10] was “inactive”, the outcome [11] was “inactive” and the Potency [12] was “inactive”. The Potency [13] was “inactive”, the Potency [14] was “inactive” and the Potency [15] was “inactive”. For the same compound, the Potency [16] was “inactive”, the Potency [17] was “inactive” and the Potency [18] was “inactive”. For the same compound, the outcome [19] was “inactive” and the max response [20] was -5.3% (inactive) and -0.232% (inactive).

With `CN1CC[C@H](CN2c3ccccc3Sc3ccccc32)C1` the activity change, negative = inhibition [3] was 0.762% [at 11.4 µM] (inactive).

For `CCCCC(CC)CN` (stereo unspecified), the Potency [1] was > 92 µM (inactive), the Potency [2] was > 92 µM (inactive) and the Potency [3] was “inactive”. The Potency [4] was 12.6 µM (active) and inactive, the activity change, negative = cytotoxicity [5] was -2.68% (inactive) and 2.84% (inactive) and the outcome [6] was “inactive”. For the same compound, the outcome [7] was “inactive”, the outcome [8] was “inactive” and the outcome [9] was “inactive”. For the same compound, the outcome [10] was “inactive”, the outcome [11] was “inactive” and the Potency [12] was “inactive”. The Potency [13] was “inactive”, the Potency [14] was “inactive” and the Potency [15] was “inactive”. The Potency [16] was “inactive”, the Potency [17] was “inactive” and the Potency [18] was “inactive”. For the same compound, the outcome [19] was “inactive” and the max response [20] was -4.52% (inactive) and -4.66% (inactive).

For `COC(=O)c1ccc(C=O)cc1`, the Potency [1] was > 92 µM (inactive), the Potency [2] was > 92 µM (inactive) and the Potency [3] was “inactive”. For the same compound, the activity change, negative = cytotoxicity [4] was -110% (active), the activity change, negative = cytotoxicity [5] was -7.99% (inactive) and the outcome [6] was “inactive”. The outcome [7] was “inactive”, the outcome [8] was “inactive” and the outcome [9] was “inactive”. The outcome [10] was “inactive”, the outcome [11] was “inactive” and the Potency [12] was “inactive”. For the same compound, the Potency [13] was “inactive”, the Potency [14] was “inactive” and the Potency [15] was “inactive”. The Potency [16] was “inactive”, the Potency [17] was “inactive” and the Potency [18] was “inactive”. The outcome [19] was “inactive” and the max response [20] was -7.41% (inactive) and -4.28% (inactive).

In the case of `c1ccc2c(c1)c1cccc3ccc4cccc2c4c31`, the Potency [1] is reported as > 92 µM (inactive), the Potency [2] is reported as > 92 µM (inactive) and the Potency [3] is reported as “inactive”. The Potency [4] was “inactive”, the activity change, negative = cytotoxicity [5] was 2.17% (inactive) and the outcome [6] was “inactive”. The outcome [7] was “inactive”, the outcome [8] was “inactive” and the outcome [9] was “inactive”. For the same compound, the outcome [10] was “inactive”, the outcome [11] was “inactive” and the Potency [12] was “inactive”. For the same compound, the Potency [13] was “inactive”, the Potency [14] was “inactive” and the Potency [15] was “inactive”. For the same compound, the Potency [16] was “inactive”, the Potency [17] was “inactive” and the Potency [18] was “inactive”. The outcome [19] was “inactive” and the max response [20] was -2.3% (inactive) and -3.04% (inactive).
